Measured values published in PMC8384837, “Expanding the binding specificity for RNA recognition by a PUF domain”.
Positions count from the first letter of the chain named.

Tests used:
Test in all cases: yeast three-hybrid, YBZ-1, SC-Leu-His + 0.5 mM 3-AT, 4 days
Settings in all cases: tags: N-Gal4 AD-HA kept; label: inside an RPR1-promoter hybrid RNA with tandem MS2 sites; ssRNA
PUM1 PUF domain R4-EWG = PUM1 PUF domain R4-EWG (Homo sapiens, UniProt Q14671 828-1176, N971E;H972W;Q975G)
How it was run: (§1)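 Sequencing with Illumina followed PCR amplification of the repeat regions from transformants grown four days on SC-Leu (input) or SC-Leu-His + 0.5 mM 3-AT (selection). The transformants were strain YBZ-1 with a LexA–MS2 coat fusion and a HIS3 reporter, carrying Pumilio-1 PUF domain libraries and matching RNA elements. The interaction score is the log change in variant frequency from input to selection, computed in log2 with a pseudocount of 1 for absent variants.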

PUM1 PUF domain R5-GTE = PUM1 PUF domain R5-GTE (Homo sapiens, UniProt Q14671 828-1176, C1007G;R1008T;Q1011E)
How it was run: as §1

PUM1 PUF domain R7-QRK = PUM1 PUF domain R7-QRK (Homo sapiens, UniProt Q14671 828-1176, S1079Q;N1080R;E1083K)
How it was run: as §1

PUM1 PUF domain R3-IWK = PUM1 PUF domain R3-IWK (Homo sapiens, UniProt Q14671 828-1176, C935I;R936W;Q939K)
How it was run: as §1

PUM1 PUF domain R1-HLR = PUM1 PUF domain R1-HLR (Homo sapiens, UniProt Q14671 828-1176, S863H;R864L;Q867R)
How it was run: as §1

PUM1 PUF domain R1-RRT = PUM1 PUF domain R1-RRT (Homo sapiens, UniProt Q14671 828-1176, S863R;Q867T)
How it was run: as §1

PUM1 PUF domain R5-SRL = PUM1 PUF domain R5-SRL (Homo sapiens, UniProt Q14671 828-1176, C1007S;Q1011L)
How it was run: as §1

PUM1 PUF domain R6-AYR = target: T1, PUM1 PUF domain R6-AYR (Homo sapiens, UniProt Q14671 828-1176, N1043A;Q1047R)
T1 sequence: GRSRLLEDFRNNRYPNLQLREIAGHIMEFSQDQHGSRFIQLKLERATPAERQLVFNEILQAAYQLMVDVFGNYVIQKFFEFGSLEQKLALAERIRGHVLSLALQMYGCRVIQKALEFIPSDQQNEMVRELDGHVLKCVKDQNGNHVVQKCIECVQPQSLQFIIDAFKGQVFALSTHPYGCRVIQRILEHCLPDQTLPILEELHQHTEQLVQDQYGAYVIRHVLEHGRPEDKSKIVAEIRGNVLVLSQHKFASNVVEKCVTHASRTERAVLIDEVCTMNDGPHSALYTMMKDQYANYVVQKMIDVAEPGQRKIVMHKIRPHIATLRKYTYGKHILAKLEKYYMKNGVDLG
How it was run: as §1

PUM1 PUF domain R3-VCE = PUM1 PUF domain R3-VCE (Homo sapiens, UniProt Q14671 828-1176, C935V;R936C;Q939E)
How it was run: as §1

PUM1 PUF domain R3-TVE = PUM1 PUF domain R3-TVE (Homo sapiens, UniProt Q14671 828-1176, C935T;R936V;Q939E)
How it was run: as §1

PUM1 PUF domain R8-RWQ = PUM1 PUF domain R8-RWQ (Homo sapiens, UniProt Q14671 828-1176, N1122R;Y1123W)
How it was run: as §1

PUM1 PUF domain R8-IYV = PUM1 PUF domain R8-IYV (Homo sapiens, UniProt Q14671 828-1176, N1122I;Q1126V)
How it was run: as §1

PUM1 PUF domain R8-MYR = PUM1 PUF domain R8-MYR (Homo sapiens, UniProt Q14671 828-1176, N1122M;Q1126R)
How it was run: as §1

PUM1 PUF domain R8-FFR = PUM1 PUF domain R8-FFR (Homo sapiens, UniProt Q14671 828-1176, N1122F;Y1123F;Q1126R)
How it was run: as §1

PUM1 PUF domain R8-LFR = PUM1 PUF domain R8-LFR (Homo sapiens, UniProt Q14671 828-1176, N1122L;Y1123F;Q1126R)
How it was run: as §1

PUM1 PUF domain R6-LWR = target: T2, PUM1 PUF domain R6-LWR (Homo sapiens, UniProt Q14671 828-1176, N1043L;Y1044W;Q1047R)
T2 sequence: T1 sequence with A216L, Y217W
How it was run: as §1

PUM1 PUF domain R8-SWK = PUM1 PUF domain R8-SWK (Homo sapiens, UniProt Q14671 828-1176, N1122S;Y1123W;Q1126K)
How it was run: as §1

PUM1 PUF domain R3-GWF = PUM1 PUF domain R3-GWF (Homo sapiens, UniProt Q14671 828-1176, C935G;R936W;Q939F)
How it was run: as §1

PUM1 PUF domain R8-SYP = PUM1 PUF domain R8-SYP (Homo sapiens, UniProt Q14671 828-1176, N1122S;Q1126P)
How it was run: as §1

PUM1 PUF domain R6-FYL = target: T3, PUM1 PUF domain R6-FYL (Homo sapiens, UniProt Q14671 828-1176, N1043F;Q1047L)
T3 sequence: T1 sequence with A216F, R220L
How it was run: as §1

Chain of PUM1 PUF domain R1-RRT (Q14671 828-1176 S863R/Q867T): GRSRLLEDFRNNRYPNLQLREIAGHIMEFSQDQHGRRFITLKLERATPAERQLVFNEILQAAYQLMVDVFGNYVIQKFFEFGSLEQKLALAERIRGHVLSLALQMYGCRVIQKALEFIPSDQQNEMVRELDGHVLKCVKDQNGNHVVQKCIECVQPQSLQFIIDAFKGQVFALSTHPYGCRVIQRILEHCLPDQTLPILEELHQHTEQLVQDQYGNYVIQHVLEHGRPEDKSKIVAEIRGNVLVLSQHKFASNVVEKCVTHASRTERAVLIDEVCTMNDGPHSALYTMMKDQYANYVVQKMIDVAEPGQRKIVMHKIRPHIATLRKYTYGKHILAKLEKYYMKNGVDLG

## GGCUAGAACUAGUGGAUCCCCCGGCGCCCGGCGGCUCGAGCCCGGGUAAGUGUACAUAGUCUGCAUGCCGCCGGGCGCCAUGCCUGCAGGUCGACUCUAGAAAACAUG
PUM1 PUF domain R4-EWG
  binding signal: 1.12 log2 enrichment (interaction score)

## GGCUAGAACUAGUGGAUCCCCCGGCGCCCGGCGGCUCGAGCCCGGGUAAGUGUGAAUAGUCUGCAUGCCGCCGGGCGCCAUGCCUGCAGGUCGACUCUAGAAAACAUG
PUM1 PUF domain R5-GTE
  binding signal: 3.8 log2 enrichment (interaction score)

## GGCUAGAACUAGUGGAUCCCCCGGCGCCCGGCGGCUCGAGCCCGGGUAAGUCUAAAUAGUCUGCAUGCCGCCGGGCGCCAUGCCUGCAGGUCGACUCUAGAAAACAUG
PUM1 PUF domain R7-QRK
  binding signal: 2.27 log2 enrichment (interaction score)

## GGCUAGAACUAGUGGAUCCCCCGGCGCCCGGCGGCUCGAGCCCGGGUAAGUGUAAUUAGUCUGCAUGCCGCCGGGCGCCAUGCCUGCAGGUCGACUCUAGAAAACAUG
PUM1 PUF domain R3-IWK
  binding signal: 3.81 log2 enrichment (interaction score)

## GGCUAGAACUAGUGGAUCCCCCGGCGCCCGGCGGCUCGAGCCCGGGUAAGUGUAAAUUGUCUGCAUGCCGCCGGGCGCCAUGCCUGCAGGUCGACUCUAGAAAACAUG
PUM1 PUF domain R1-HLR
  binding signal: 2.68 log2 enrichment (interaction score)
PUM1 PUF domain R1-RRT
  binding signal: 4.21 log2 enrichment (interaction score)

## GGCUAGAACUAGUGGAUCCCCCGGCGCCCGGCGGCUCGAGCCCGGGUAAGUGUUAAUAGUCUGCAUGCCGCCGGGCGCCAUGCCUGCAGGUCGACUCUAGAAAACAUG
PUM1 PUF domain R5-SRL
  binding signal: 2.41 log2 enrichment (interaction score)

## GGCUAGAACUAGUGGAUCCCCCGGCGCCCGGCGGCUCGAGCCCGGGUAAGUGCAAAUAGUCUGCAUGCCGCCGGGCGCCAUGCCUGCAGGUCGACUCUAGAAAACAUG
PUM1 PUF domain R6-AYR
  binding signal: 3.72 log2 enrichment (interaction score)

## GGCUAGAACUAGUGGAUCCCCCGGCGCCCGGCGGCUCGAGCCCGGGUAAGUGUAAAUGGUCUGCAUGCCGCCGGGCGCCAUGCCUGCAGGUCGACUCUAGAAAACAUG
PUM1 PUF domain R1-RRT
  binding signal: 1.65 log2 enrichment (interaction score)

## GGCUAGAACUAGUGGAUCCCCCGGCGCCCGGCGGCUCGAGCCCGGGUAAGUAUAAAUAGUCUGCAUGCCGCCGGGCGCCAUGCCUGCAGGUCGACUCUAGAAAACAUG
PUM1 PUF domain R7-QRK
  binding signal: 3.05 log2 enrichment (interaction score)

## GGCUAGAACUAGUGGAUCCCCCGGCGCCCGGCGGCUCGAGCCCGGGUAAGUGUAAGUAGUCUGCAUGCCGCCGGGCGCCAUGCCUGCAGGUCGACUCUAGAAAACAUG
PUM1 PUF domain R3-VCE
  binding signal: 3.08 log2 enrichment (interaction score)
PUM1 PUF domain R3-TVE
  binding signal: 6.09 log2 enrichment (interaction score)

## GGCUAGAACUAGUGGAUCCCCCGGCGCCCGGCGGCUCGAGCCCGGGUAAGUGUAAAUCGUCUGCAUGCCGCCGGGCGCCAUGCCUGCAGGUCGACUCUAGAAAACAUG
PUM1 PUF domain R1-HLR
  binding signal: 3.24 log2 enrichment (interaction score)
PUM1 PUF domain R1-RRT
  binding signal: 4.11 log2 enrichment (interaction score)

## GGCUAGAACUAGUGGAUCCCCCGGCGCCCGGCGGCUCGAGCCCGGGUAAGCGUAAAUAGUCUGCAUGCCGCCGGGCGCCAUGCCUGCAGGUCGACUCUAGAAAACAUG
PUM1 PUF domain R8-RWQ
  binding signal: 5.71 log2 enrichment (interaction score)
PUM1 PUF domain R8-IYV
  binding signal: 2.44 log2 enrichment (interaction score)
PUM1 PUF domain R8-MYR
  binding signal: 4.58 log2 enrichment (interaction score)
PUM1 PUF domain R8-FFR
  binding signal: 4.67 log2 enrichment (interaction score)
PUM1 PUF domain R8-LFR
  binding signal: 4.59 log2 enrichment (interaction score)

## GGCUAGAACUAGUGGAUCCCCCGGCGCCCGGCGGCUCGAGCCCGGGUAAGUGUAAAUAGUCUGCAUGCCGCCGGGCGCCAUGCCUGCAGGUCGACUCUAGAAAACAUG
PUM1 PUF domain R8-RWQ
  binding signal: 6.33 log2 enrichment (interaction score)
PUM1 PUF domain R5-SRL
  binding signal: 3.16 log2 enrichment (interaction score)
PUM1 PUF domain R3-VCE
  binding signal: 2.11 log2 enrichment (interaction score)
PUM1 PUF domain R4-EWG
  binding signal: 3.6 log2 enrichment (interaction score)
PUM1 PUF domain R6-LWR
  binding signal: 5.05 log2 enrichment (interaction score)
PUM1 PUF domain R8-SWK
  binding signal: 5.34 log2 enrichment (interaction score)
PUM1 PUF domain R8-IYV
  binding signal: 2.36 log2 enrichment (interaction score)
PUM1 PUF domain R8-MYR
  binding signal: 4.65 log2 enrichment (interaction score)
PUM1 PUF domain R3-GWF
  binding signal: 5.35 log2 enrichment (interaction score)
PUM1 PUF domain R8-FFR
  binding signal: 4.42 log2 enrichment (interaction score)
PUM1 PUF domain R6-AYR
  binding signal: 6.13 log2 enrichment (interaction score)
PUM1 PUF domain R8-SYP
  binding signal: 4.16 log2 enrichment (interaction score)
PUM1 PUF domain R6-FYL
  binding signal: 3.73 log2 enrichment (interaction score)
PUM1 PUF domain R8-LFR
  binding signal: 4.31 log2 enrichment (interaction score)
